JMJD2A Tudor inh – inhibitors of human JMJD2A Tudor domain; AlphaScreen JMJD2A-Tudor / H3K4me3 peptide binding; 390,000 compounds, 4.4% hits; Potency, µM (titrated, usually from 114 µM), for the others: at the highest dose activity change, negative = inhibition, actives largely listed as inhibitors; O75164; further: on the % scale 0 is the no-effect control and ±100 the full control effect; nearly all actives have a fitted effect of over 50% in size
BAZ2B inh – blocks human BAZ2B. Potency, µM (top dose mostly 114 µM), for the others: at the top dose activity change, negative = inhibition, usual class: inhibitors. AlphaScreen BAZ2B-H3K14Ac peptide displacement. Q9UIF8. AID 504333. 360,000 compounds, 4.4% hits; further: on the % scale 0 is the no-effect control and ±100 the full control effect; nearly all actives have a fitted effect of over 60% in size
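AlphaScreen displacement: compounds (up to 110uM) incubated 30 min at room temperature with a preformed 50 nM BAZ2B/50 nM biotinylated H3K14Ac peptide complex in PBS pH 7.4 with Tween-20. Donor and acceptor beads at 10 ug/mL final added, 20 min light-protected before reading.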
HP1b chromo inh – blocks HP1-beta chromodomain binding to methylated histone tails | P83916 | AlphaScreen HP1-beta / biotin-H3K9me3 peptide binding | Potency, µM (series often up to 114 µM), without a hit: at the top dose activity change, negative = inhibition, hits mostly inhibitors | 390,000 compounds, 0.56% hits; further: nearly all actives have a fitted effect of over 70% in size
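Compound inhibition of the preformed complex between 50 nM HP1-beta and 50 nM biotinylated H3K9me3 peptide was read by AlphaScreen. Buffer was PBS pH 7.4 with 0.01% Tween-20. Incubations ran 30 min at room temperature, with 10 ug/mL donor/acceptor beads.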
L3MBTL1 inh – inhibitors of human L3MBTL1 | AlphaScreen L3MBTL1–H3K9me1 peptide binding | AID 485360 | Potency, µM (series often up to 57.1 µM), inactives show top-dose activity, negative = inhibition, actives largely listed as inhibitors | Q9Y468 | 230,000 compounds, 0.66% hits; further: on the % scale 0 is the no-effect control and ±100 the full control effect; nearly all actives have a fitted effect of over 60% in size
Target sequence (Q9Y468 whole entry, looked up): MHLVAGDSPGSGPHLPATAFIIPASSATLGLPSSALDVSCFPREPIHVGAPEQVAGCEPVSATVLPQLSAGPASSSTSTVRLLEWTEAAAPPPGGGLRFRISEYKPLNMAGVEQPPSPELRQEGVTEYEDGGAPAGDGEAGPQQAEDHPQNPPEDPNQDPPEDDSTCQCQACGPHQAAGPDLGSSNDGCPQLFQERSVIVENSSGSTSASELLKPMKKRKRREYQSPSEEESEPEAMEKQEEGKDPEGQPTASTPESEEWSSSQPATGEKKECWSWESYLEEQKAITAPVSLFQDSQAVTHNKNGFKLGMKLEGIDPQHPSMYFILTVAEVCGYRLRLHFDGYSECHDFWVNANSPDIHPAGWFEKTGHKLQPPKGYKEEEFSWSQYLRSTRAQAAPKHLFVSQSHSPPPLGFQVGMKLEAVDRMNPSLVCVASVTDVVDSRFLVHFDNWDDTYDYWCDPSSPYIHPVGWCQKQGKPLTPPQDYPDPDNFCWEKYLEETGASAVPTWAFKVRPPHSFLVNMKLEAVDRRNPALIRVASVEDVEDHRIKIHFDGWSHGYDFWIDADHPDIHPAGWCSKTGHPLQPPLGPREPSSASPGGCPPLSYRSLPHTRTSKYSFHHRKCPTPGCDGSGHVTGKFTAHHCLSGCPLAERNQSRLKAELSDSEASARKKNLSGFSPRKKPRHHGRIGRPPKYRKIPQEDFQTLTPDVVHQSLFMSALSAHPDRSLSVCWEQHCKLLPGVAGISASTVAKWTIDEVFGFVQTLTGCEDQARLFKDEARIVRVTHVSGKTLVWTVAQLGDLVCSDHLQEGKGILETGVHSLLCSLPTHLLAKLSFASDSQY
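Displacement of a biotinylated histone H3(1-15) peptide monomethylated at Lys9 (75 nM) from L3MBTL1 (50 nM) was measured by AlphaScreen after a 30 min room-temperature compound incubation; cefsulodin titration served as intraplate control.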
G9a inh – inhibitors of human histone lysine methyltransferase G9a; AID 504332; 350,000 compounds, 8.8% hits; Q96KQ7; G9a H3K9 monomethylation, AlphaScreen, 2 h; Potency, µM (series often up to 102 µM), for the others: top-dose activity, negative = inhibition, hits mostly inhibitors; further: on the % scale 0 is the no-effect control and ±100 the full control effect; nearly all actives have a fitted effect of over 75% in size
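Quantitative HTS format: methyltransferase activity on a biotin-tagged H3K9 peptide is measured by AlphaScreen, using a rabbit anti-monomethyl-H3K9 antibody with streptavidin donor and anti-IgG acceptor beads. Final levels are 20 nM enzyme, 500 nM peptide, 20 uM SAM; 2 h RT.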
Sfp PPTase inh – Sfp phosphopantetheinyl transferase inhibition; Biochemical Sfp PPTase activity, qHTS; Potency, µM, for the others: largest response in the series, negative = inhibition, actives largely listed as inhibitors; 310,000 compounds, 3.5% hits; Q9F4F7;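 further: the enzyme is Sfp with the accession as filed and its product quenches rhodamine fluorescence; 0% = enzyme reaction without inhibitor and -100% = no enzyme wells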
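With Hepes-Na pH 7.6 buffer containing 10 mM MgCl2, Sfp (15 nM) modified BHQ-2-YbbR (12.5 uM) using rhodamine-CoA (5 uM). Two reads 30 minutes apart at 525/598 nm yielded each well's rate.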
Starred values were filed as active, the others as inactive; ! = not active in a repeat; [ ] = remark or other dose. This is a sample that favours compounds with a hit; in the whole collection about 12% have one here. The call rests on the fitted dose curve; in most records, active means well fitted curve in the direction sought with a large enough effect; inconclusive means small, poorly fitted or top-dose-only effect, or another doubt; inactive means no such curve, though single readings can be large; an effect the other way counts as inactive or inconclusive. Potency means the concentration at half of the fitted maximal effect.

Fc1ccc(CN2CCN(c3ncnc4scc(-c5ccccc5)c34)CC2)cc1 was read as JMJD2A Tudor inh inconclusive, BAZ2B inh -10%, HP1b chromo inh 22%, G9a inh 41%[2.33 µM] and Sfp PPTase inh -26%.
`COc1ccc(NC(=O)COC(=O)c2cc(=O)c3ccccc3o2)cc1OC` gave JMJD2A Tudor inh -5%, BAZ2B inh 3%, HP1b chromo inh 29%, L3MBTL1 inh 2% and G9a inh inconclusive.
Cc1cc(=O)n(Cc2ccccc2)c2ccccc12 was read as JMJD2A Tudor inh -29%, BAZ2B inh inconclusive, HP1b chromo inh 28%, G9a inh -5% and Sfp PPTase inh 10%.
`O=C1/C(=C\c2ccccc2)CN(C(=O)CCN2CCCCC2)C/C1=C/c1ccccc1` gave JMJD2A Tudor inh -24% and HP1b chromo inh 5%.
Screening O=C1CCN(C(=O)CSc2ccc(Cl)cc2)N1 returned JMJD2A Tudor inh inconclusive, BAZ2B inh 50µM*, HP1b chromo inh 18%, L3MBTL1 inh 19%, G9a inh 14µM* and Sfp PPTase inh inconclusive.
For O=C1N/C(=C/c2ccc(N3CCOCC3)o2)C(=O)N1c1cccc(Cl)c1 the results were JMJD2A Tudor inh -35%, BAZ2B inh -23%, HP1b chromo inh 1%, L3MBTL1 inh 2%[11.4 µM], G9a inh inconclusive and Sfp PPTase inh 8.9µM*.
Screening COc1ccc(CCNC(=S)N2CCN(S(=O)(=O)c3cccc(F)c3)CC2)cc1 returned JMJD2A Tudor inh 2%, BAZ2B inh 12%, HP1b chromo inh 10%, L3MBTL1 inh -1% and G9a inh 50µM*.
COc1ccc(N=Nc2cc(-c3ccccc3)ccc2O)cc1 was read as JMJD2A Tudor inh 13µM*, BAZ2B inh 10µM*, HP1b chromo inh inconclusive, L3MBTL1 inh inconclusive, G9a inh inconclusive and Sfp PPTase inh 1%.
For CCN(CC)C(=O)Nc1c(C)n(C)n(-c2ccccc2)c1=O the results were JMJD2A Tudor inh 3%, BAZ2B inh 6%, HP1b chromo inh 14%, L3MBTL1 inh -24%, G9a inh 15%[59 µM] and Sfp PPTase inh -9%.
Screening COc1cccc(/C=C2\SC(=S)N(NS(=O)(=O)c3ccccc3)C2=O)c1OC returned JMJD2A Tudor inh inconclusive, BAZ2B inh -38%, HP1b chromo inh 0%, G9a inh 40µM* and Sfp PPTase inh -14%.
For COC(=O)C1=C[C@@H](C(=O)OC)[C@@H]2C3=C(C(=O)[C@@]2(CC(C)C)NC(=O)c2ccccc2)[C@H](C)n2c(=O)n(-c4ccccc4)c(=O)n2[C@@H]3C1 the results were JMJD2A Tudor inh -12%, HP1b chromo inh 44% and Sfp PPTase inh 12%.
Screening CCCN(C(=O)c1c(-c2ccccc2)noc1C)c1c(N)n(Cc2ccccc2)c(=O)[nH]c1=O returned JMJD2A Tudor inh 0%, BAZ2B inh -37%, HP1b chromo inh 21%, L3MBTL1 inh 18% and G9a inh -21%[0.0925 µM].
For O=c1[nH]c(=S)[nH]c2c1C(c1cc([N+](=O)[O-])c(N3CCOCC3)cc1N1CCOCC1)O2 (stereo unspecified) the results were JMJD2A Tudor inh -35%, BAZ2B inh -16%, HP1b chromo inh 12%, L3MBTL1 inh 6%, G9a inh 45µM* and Sfp PPTase inh 2%.
For C=CCOc1ccc(C2c3c(oc4ccc(C)cc4c3=O)C(=O)N2CCCN2CCOCC2)cc1 (stereo unspecified) the results were JMJD2A Tudor inh -33%, BAZ2B inh -11%, HP1b chromo inh -4% and G9a inh inconclusive.
`CCc1cccc(C)c1Nc1c(-c2ccc(SC)cc2)nc2sccn12` gave JMJD2A Tudor inh inconclusive, BAZ2B inh 22µM*, HP1b chromo inh inconclusive and G9a inh 14µM*.
O=C(NCc1ccccc1Cl)c1ccc2c(O)c(S(=O)(=O)c3ccccc3)c(=O)[nH]c2c1 was read as JMJD2A Tudor inh -9%, BAZ2B inh inconclusive, HP1b chromo inh 26% and G9a inh inconclusive.
COc1nccnc1NS(=O)(=O)c1ccc(NC(=S)NC(=O)c2cccnc2)cc1 was read as JMJD2A Tudor inh -13%, BAZ2B inh inconclusive, HP1b chromo inh 8%, G9a inh 50µM* and Sfp PPTase inh inconclusive.
For COc1ccc(/C=C/c2n[nH]c(=O)c(C#N)c2C)cc1 the results were JMJD2A Tudor inh -10%, BAZ2B inh 1%, HP1b chromo inh 0%, G9a inh 45µM* and Sfp PPTase inh 13%.
CC(C)CN1CCC(CN2CCNC(=O)C2=O)CC1 was read as JMJD2A Tudor inh -26% and HP1b chromo inh 17%.
`COc1ccc(Nc2oc(-c3ccc(COc4ccc(OC)cc4)o3)nc2C#N)cc1` gave JMJD2A Tudor inh -23%, BAZ2B inh inconclusive, HP1b chromo inh 21% and G9a inh -25%[59 µM].
`COc1ccc(NC(=O)Cn2c(=O)n(-c3ccc(Cl)cc3)c(=O)c3c(C)c(C(=O)N(C)C)sc32)cc1Cl` gave JMJD2A Tudor inh -27%, BAZ2B inh -1%, HP1b chromo inh 27% and G9a inh 1%[59 µM].
Screening COc1ccccc1CNC(=O)c1ccc(-c2ccccc2C(F)(F)F)o1 returned JMJD2A Tudor inh 19%, BAZ2B inh -33%, HP1b chromo inh 54%, L3MBTL1 inh 8%, G9a inh inconclusive and Sfp PPTase inh -16%.
`CC(C)COC(=O)Nc1nnc(Cc2ccccc2)s1` gave JMJD2A Tudor inh 18µM*, BAZ2B inh -6%, HP1b chromo inh -4%, L3MBTL1 inh 4%, G9a inh -12% and Sfp PPTase inh 11%.
`N#Cc1cccc(N=Cc2c(O)ccc3ccccc23)c1` gave JMJD2A Tudor inh 35µM*, BAZ2B inh -3%, HP1b chromo inh -25%, L3MBTL1 inh -11%, G9a inh 1.4µM* and Sfp PPTase inh -3%.
Screening CN(C)c1cccc2c1C(=O)c1ccccc1C2=O returned JMJD2A Tudor inh 45µM*, BAZ2B inh 8.9µM*, HP1b chromo inh 28µM*, L3MBTL1 inh 25µM*, G9a inh 11µM* and Sfp PPTase inh -10%.
Screening O=C1COc2ccc(C(=O)CSc3ccccc3C(=O)O)cc2N1 returned JMJD2A Tudor inh -9%, BAZ2B inh 0%, HP1b chromo inh 40%, L3MBTL1 inh 18% and Sfp PPTase inh -13%.
`O=C(N/N=C/c1ccc([N+](=O)[O-])o1)c1cc2c(ccc3ccccc32)o1` gave JMJD2A Tudor inh inconclusive, BAZ2B inh 56µM*, HP1b chromo inh -10%, L3MBTL1 inh 6.3µM* and Sfp PPTase inh inconclusive.
`Cc1ccc(S(=O)(=O)Nc2cccc(C(=O)NCc3ccc(S(N)(=O)=O)cc3)c2)cc1` gave JMJD2A Tudor inh -17%, BAZ2B inh -1%, HP1b chromo inh 27%, G9a inh 2% and Sfp PPTase inh 3%.

Assay outcomes from PubChem.
